Here are results for 31 molecules from PubChem BioAssay AID488851 (National Center for Advancing Translational Sciences (NCATS), 2010).

The structures appear in SMILES notation. Results filed as inconclusive are left out. A number with no mark means an inactive call. The source made the active and inactive calls. The call rests on the fitted dose curve; in most records, active means well fitted activation curve with a large enough effect; inconclusive means small, poorly fitted or top-dose-only effect; inactive means flat fitted curve, though single readings scatter.

The assay deals with Lysosomal acid glucosylceramidase (Homo sapiens) (UniProt P04062). Nature of the assay: qHTS Assay for Inhibitors and Activators of N370S glucocerebrosidase as a Potential Chaperone Treatment of Gaucher Disease: Purified Non-mutant Confirmation for Probe SAR. The following applies: purified GC, 4MU-beta-glucoside fluorescence, 40 min; series mostly up to 57.5 µM; activity change, negative = inhibition: at the top concentration. The source says: NIH Chemical Genomics Center [NCGC] NIH Molecular Libraries Probe Production Centers Network [MLPCN] MLPCN Grant: MH086442-01 Assay Submitter (PI): Wei Zheng Glucocerebrosidase (GC) catalyzes the hydrolysis of beta-glucocerebroside to glucose and ceramide in lysosomes. Mutations in the glucocerebrosidase gene result in Gaucher disease, an autosomal recessive lysosomal storage disorder. Many of the mutations encountered in patients with Gaucher disease are missense alterations that may cause misfolding, decreased stability and/or mistrafficking of this lysosomal protein. […] These inhibitors include iminosugar analogs and three non-iminosugar inhibitors identified from a previous HTS of 62,000 compounds with the wild type recombinant enzyme. However, the enhancement of enzyme activity by the chaperone action of an enzyme inhibitor must be balanced against the direct inhibition of the enzyme. An enzyme activator could also function as a chaperone by binding to the enzyme and helping to correct its misfolding and mistrafficking. While activators for GC have not yet been identified, they may have better therapeutic potential than inhibitors. Therefore the discovery and development of chemical activators may provide a new strategy for the chaperone therapy. We have optimized a new assay using N370S mutant GC derived from the spleen of a Gaucher patient. […] In addition, the MLPCN compound library has expanded, which increases the chance of finding new and better probes. This assay characterizes compound activity using purified wildtype enzyme instead of mutant enzyme from tissue homogenate. Compound activity differences may be due to the absence of endogenous cofactors found in tissue homogenate as well as inherent differences in enzyme stability and catalytic activity between the N370S and wildtype forms of the protein.
Chain of Lysosomal acid glucosylceramidase (Homo sapiens) (P04062 whole entry, looked up): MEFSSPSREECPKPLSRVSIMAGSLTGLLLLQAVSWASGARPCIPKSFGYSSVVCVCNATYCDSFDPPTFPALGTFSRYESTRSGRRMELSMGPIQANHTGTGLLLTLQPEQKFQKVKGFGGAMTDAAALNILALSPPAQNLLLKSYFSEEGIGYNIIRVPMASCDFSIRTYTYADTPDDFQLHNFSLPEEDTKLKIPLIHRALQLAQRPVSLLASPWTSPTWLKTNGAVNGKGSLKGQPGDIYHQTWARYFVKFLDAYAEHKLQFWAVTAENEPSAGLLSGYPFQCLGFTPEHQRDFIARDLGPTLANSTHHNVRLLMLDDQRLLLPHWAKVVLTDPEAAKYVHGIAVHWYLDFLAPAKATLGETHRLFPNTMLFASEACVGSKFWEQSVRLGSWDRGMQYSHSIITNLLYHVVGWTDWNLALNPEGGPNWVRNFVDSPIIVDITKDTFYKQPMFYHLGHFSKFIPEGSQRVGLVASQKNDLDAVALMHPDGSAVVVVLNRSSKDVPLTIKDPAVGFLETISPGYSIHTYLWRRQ
NCGC Assay Protocol Summary: This is a fluorogenic enzyme assay with 4-methylumbelliferyl-beta-D-glucopyranoside as the substrate and purified wildtype glucocerebrosidase as the enzyme preparation. Upon the hydrolysis of this fluorogenic substrate, the resulting product, […] which can be detected by a standard fluorescence plate reader. Data were normalized to the controls for basal activity (without enzyme) and 100% activity (with enzyme). The AC50 values were determined from concentration-response data modeled with the standard Hill equation. Assay buffer: 50 mM citric acid (titrated with potassium phosphate to pH 5.0), 100 mM potassium chloride, 10 mM sodium chloride, 1 mM magnesium chloride, 0.01% Tween-20. 1536-well assay protocol: (1) Add 2 ul/well of glucocerebrosidase enzyme solution (5 nM final) (2) Add 23 nL compounds in DMSO solution. The final titration was 0.5 nM to 58 uM. (3) Add 2 ul of substrate (1 mM final) (4) Incubate at 37C for 40 min. (5) Add 2 ul stop solution (1M NaOH and 1M Glycine mixture, pH 10) (6) Detect the assay plate in a ViewLux plate reader (PerkinElmer) with Ex=365 nm and Em=440nm. Keywords: Glucocerebrosidase, beta-glucosidase, Gaucher Disease, pharmacological chaperone, chaperone therapy, high throughput screening, glucocerebrosidase inhibitor, MLSMR, MLSCN, NIH Roadmap, qHTS and NCGC
On the technique in general: In qHTS, concentration-response curves come from the screen itself.
For the molecule `COc1ccc(NC(=O)c2cnn3c(C)cc(C)nc23)cc1`, the Potency was 16.3 µM (active).
Same read-out and setting: the value for `Cc1cc(C)n2ncc(C(=O)Nc3ccc4c(c3)CCC4)c2n1` was 10.3 µM (active); that for `Cc1cc(C)n2ncc(C(=O)NC3CCC(C(C)(C)C)CC3)c2n1` (stereo unspecified) was 13 µM (active).
As to `Cc1cc(C)n2ncc(C(=O)Nc3ccc(Br)cc3)c2n1`, the Potency is 16.3 µM (active).
Regarding `Cc1cc(C)n2ncc(C(=O)Nc3ccc(S(C)(=O)=O)cc3)c2n1`, the “activity change, negative = inhibition” value was 8.37%.
On to `Cc1cc(C)n2ncc(C(=O)NCc3ccco3)c2n1`, for which the Potency is 23.1 µM (active).
For the molecule `Cc1cc(C)n2ncc(C(=O)Nc3ccc4c(c3)OCO4)c2n1`, the Potency was 10.3 µM (active).
As for `Cc1cccc(NC(=O)c2cnn3c(C)cc(C)nc23)c1`, the Potency is 16.3 µM (active).
Regarding `CC(=O)c1ccc(NC(=O)c2cnn3c(C)cc(C)nc23)cc1`, the “activity change, negative = inhibition” value was 20.5%.
Consider `CC(=O)Nc1ccccc1NC(=O)c1cnn2c(C)cc(C)nc12`, for which the “activity change, negative = inhibition” value is 13.3%.
With `CC(=O)c1cccc(NC(=O)c2cnn3c(C)cc(C)nc23)c1`, the Potency was 32.6 µM (active).
In the case of `Cc1cc(C)n2ncc(C(=O)Nc3cccc(C#N)c3)c2n1`, the “activity change, negative = inhibition” value was 5.68% [at 19 µM].
Turning to `C#Cc1ccc(NC(=O)c2cnn3c(C)cc(C)nc23)cc1`, the Potency was 5.17 µM (active).
Same read-out and setting: then `Cc1cc(C)n2ncc(C(=O)Nc3ccccc3C)c2n1`, with 13 µM (active); and `Cc1cc(C)n2ncc(C(=O)Nc3ccccc3)c2n1`, with 7.3 µM (active).
Consider `COc1ccc(NC(=O)c2cnn3c(C)cc(C)nc23)cc1OC`, for which the “activity change, negative = inhibition” value was 21.2%.
Take `CCc1ccc(NC(=O)c2cnn3c(C)cc(C)nc23)cc1`: the Potency is 11.6 µM (active).
In the case of `Cc1cc(C)n2ncc(C(=O)NC(C)C)c2n1`, the Potency is 41.1 µM (active).
On to `COc1ccc(NC(=O)c2cnn3c(C)cc(C)nc23)cc1Cl`, for which the Potency was 20.6 µM (active).
On to `Cc1ccc(NC(=O)c2cnn3c(C)cc(C)nc23)c(C)c1`, for which the Potency was 20.6 µM (active).
Regarding `Cc1ccc(NC(=O)c2cnn3c(C)cc(C)nc23)cc1`, the Potency is 9.19 µM (active).
As for `Cc1cc(C)n2ncc(C(=O)N3CCCC3)c2n1`, the “activity change, negative = inhibition” value is 2.31%.
`O=C(Nc1ccccc1Sc1ccccc1)c1cnn2c1NC(=C1CC1)C=C2C(F)F`: the Potency is 32.6 µM (active).
As to `CNC(=O)c1cnn2c(C)cc(C)nc12`, the “activity change, negative = inhibition” value was -2.54%.
Turning to `Cc1cc(C)n2ncc(C(=O)Nc3ccncc3)c2n1`, the “activity change, negative = inhibition” value is 1.71%.
For `Cc1cc(C)n2ncc(C(=O)Nc3ccc4c(c3)OCCO4)c2n1`, the Potency is 16.3 µM (active).
Regarding `Cc1cc(C)n2ncc(C(=O)Nc3ccc(C(F)(F)F)cc3)c2n1`, the Potency is 6.51 µM (active).
Regarding `Cc1cc(C)n2ncc(C(=O)Nc3ccc(C)c(C)c3)c2n1`, the Potency was 5.8 µM (active).
Take `COc1ccc(NC(=O)c2cnn3c(C)cc(C)nc23)cc1F`: the Potency was 13 µM (active).
As to `Cc1cc(C)n2ncc(C(=O)NC3CCCCC3)c2n1`, the Potency is 11.6 µM (active).
With `Cc1cc(C)n2ncc(C(=O)NCc3ccccc3)c2n1`, the Potency is 32.6 µM (active).
